Experimental data from the supplement of paper PMC6555819.

The sequences below were run on VDR:RXRa (NR concentration 270 nM, RXRa partner concentration 90 nM) (assay: PBM binding z-score (relative to random genomic background probes); higher = stronger binding; sequences stand for … in GC…GCGATTGACAGCGTAGAATGAAGG).
Procedure, shortened: (§1)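 Regression normalization was applied to scanned fluorescence from custom Agilent 4×180K protein-binding microarrays. Before scanning, arrays were incubated 1 h with ligand-free nuclear receptor dimers, and binding was detected with antibodies against each partner (one per run). Binding z-scores use the random background probes as reference.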

Sequence	PBM binding z-score
CGAACTAGGTCATTGACAGGACAGTTAATAGTAA	2.16
TCTTGTAGATCAACAGGAGGTTAAGAACGATCGA	0.419
CCAGACAGGTGAGAAGGTAACCCAGCCTCGATTA	-0.04
ACTAGCAGGCCAAGTTTGGGTCACTGAAACAAAG	0.731
CGTCCAAGGGCAAAGGTCAGTGAAGAGATGACGG	3.89
GCTTGTAGATAAAGGTTAAGAAAGACTAAGCTAA	0.626
TTACCAAGGTGGAGGTCGTTGATCCCTCTGTAGA	1.65

What follows are sequences tested on VDR homodimer (NR concentration 270 nM) in the same assay as above.
Procedure, shortened: as §1

Sequence	PBM binding z-score
CCGACTAGGGCATAAGGTTACCATAAGCCAGCCC	-0.17
CCTAGCAGGCCAGGGTCCCTCAAGCATTTCGCTT	-0.542
CGTCAAATTTCAAGGTAACGTAACAGAAAGCAGC	-0.239
AATACAGAGTCACTAGGCCAGAGTAGGTACGAAT	-0.0774
AATACAGGCTCACTAGGCCAGAGTAGGTACGAAT	-0.126
TCATATAGGTAAAAGGTGAAAATCGGTGTGGTAA	0.627
TGTCAAAGTTCAAAGGTAACATAAGTATCCACAC	4.17
AGAGTGAGGTTAAGATCAGGGAAACAGAATACAT	1.06
CCTAGTTGGTCGGGAGGTCACACACCGGATATGA	3.06
ATAGCAAGGTGATCGTGAGGTCGTTGATACTAAC	1.97
TCGAGTAGGTTGCCAATGGGGCATTCAGCTTTCT	-0.846
CCGACTGGGGCAGAAAGGTTACCACACCATCCGG	-0.223
ATCTCTATGTAACCAAGTTCAGTGAATGCCGAAC	2.31
AGAATGACGTTATACGTAGATCAGGGAAGAAAGT	-0.467
ATATGTAGGTTATCGGGTCATTCCGTTTGCGCAT	3.21
GCGTACGGGTCAAAGGTTATAGCATGAATAGAAT	1.08
CCACACAGGTGAGAAGGTAACTCAGCCTCGATTA	-0.221
CGTCCAAGGTCAAGGTCAGTTAAAGAGACTCGAA	3.29
CGAACTAGTTCAGAACAGGACAGTGAAGGATGAT	0.226
TCATATAAGTAAACAGGTGAAAGTCCGTAAGTTA	0.857

Sequence	PBM binding z-score
TCTAGTTGGTCAAACGTCACACACTCGAAATGCG	0.2
AACTCTAGGTAAAGATAGTTCAGTGAATGCAAAT	0.243
TCTTATAGATCAACAGGAGGTTAAGAAAGATCGA	-0.0267
TCTGCTAGGTTAACGATGGTCAGCTAATCTGCTA	-0.957
GCAGAGAGGTGAAACGCAGGTAACTCAGGGTGGC	-0.369
CCTACCGGGCCAAGGTCATTGATCAGTCAAAGCA	3.08
TTACCAAGGGGAAGGTCGTTGATCCCTCTGTAGA	0.435
GCGACTGGGGCAAAGGAGGTTACCATAAGGTTGG	0.291
GTACCAAGCTGAATAGGTCGTTGATGAGTAGGCG	-0.43
GCGACTGGGGCCTCAGCAGGTTACCATAACTTAA	-0.622
GCTTGTAGATCGAGGTTAAGAAAGACTAAGCTAA	-0.273
CGAACTAGGTCATTGACAGGACAGTTAATAGTAA	1.27
TCTTGTAGATCAACAGGAGGTTAAGAACGATCGA	-0.0634
CCAGACAGGTGAGAAGGTAACCCAGCCTCGATTA	-0.253
ACTAGCAGGCCAAGTTTGGGTCACTGAAACAAAG	0.416
CGCCCAAGGTCAATGCTAGGTCAGTGAAAGCATT	2.51
CGTCCAAGGGCAAAGGTCAGTGAAGAGATGACGG	1.34
GCTTGTAGATAAAGGTTAAGAAAGACTAAGCTAA	-0.0184
TTACCAAGGTGGAGGTCGTTGATCCCTCTGTAGA	1.32
